According to PubChem BioAssay (Tox21):
Records with an inconclusive call do not appear. A call without a number means that no potency is given here. The source made the active and inactive calls. Calls follow the shape of the full dose curve.

Target: Beta-2 adrenergic receptor (Homo sapiens) (UniProt P07550)
Assay: Adrenergic beta2 receptor (ADRB2) small molecule agonists, cell-based qHTS assay (AID 1963593);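 also: CHO cells stably overexpressing human ADRB2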
Procedure, shortened: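 CHO cells stably over-expressing ADRB2 were plated overnight at 37C, then dosed with compounds plus a stimulation mix containing 100uM IBMX and 25uM Ro-20-1724 for 0.5hr at room temperature. cAMP was measured by HTRF competition, 1hr.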

Beta-2 adrenergic receptor (Homo sapiens), sequence (P07550 whole entry, looked up): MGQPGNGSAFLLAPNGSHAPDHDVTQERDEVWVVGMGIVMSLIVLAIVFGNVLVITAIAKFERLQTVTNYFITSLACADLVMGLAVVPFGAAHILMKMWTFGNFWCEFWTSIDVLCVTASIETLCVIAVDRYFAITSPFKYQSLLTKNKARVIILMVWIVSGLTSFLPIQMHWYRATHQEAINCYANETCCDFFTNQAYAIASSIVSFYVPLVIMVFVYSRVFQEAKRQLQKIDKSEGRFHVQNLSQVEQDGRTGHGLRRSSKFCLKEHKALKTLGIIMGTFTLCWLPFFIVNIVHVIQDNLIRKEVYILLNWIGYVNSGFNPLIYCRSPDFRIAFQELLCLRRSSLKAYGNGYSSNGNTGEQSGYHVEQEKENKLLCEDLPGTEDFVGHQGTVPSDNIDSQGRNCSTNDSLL

SMILES: CCCCCCCCCCCC[N+](C)(C)CC(=O)[O-]
- Potency: inactive

SMILES: O=C1c2ccccc2C(=O)C1c1ccccc1
- Potency: inactive

SMILES: CCCCCCCCCC=O
- Potency: inactive

SMILES: O=C(O)P(=O)(O)O
- Potency: inactive

SMILES: COc1ccc(S(=O)(=O)N2c3ccc(Cl)cc3[C@@](O)(c3ccccc3Cl)[C@H]2C(=O)N2CCC[C@@H]2C(N)=O)cc1OC
- Potency: inactive

SMILES: COc1ccccc1OC(=O)Oc1ccccc1OC
- Potency: inactive

SMILES: CN1CCN(CCCN2c3ccccc3Sc3ccc(Cl)cc32)CC1
- Potency: inactive

SMILES: CC(C(=O)O)c1ccc(C(=O)c2ccccc2)s1 (configuration not stated)
- Potency: inactive

SMILES: CN(C)Cc1ccccc1
- Potency: inactive

SMILES: C#Cc1ccc(-c2ccccc2F)cc1
- Potency: inactive

SMILES: CCN(CC)C(=O)N1CCN(C)CC1
- Potency: inactive

SMILES: COc1cnc(NS(=O)(=O)c2ccc(N)cc2)nc1
- Potency: inactive

SMILES: O=C1c2ccccc2C(=O)N1CCl
- Potency: inactive

SMILES: C#CC(C)N(C)C(=O)Nc1ccc(Cl)cc1 (configuration not stated)
- Potency: inactive

SMILES: COC(=O)c1c(C)cc(O)c(C)c1O
- Potency: inactive

SMILES: C[C@@H]1C[C@H]2[C@@H]3CCC4=CC(=O)C=C[C@]4(C)[C@@]3(F)[C@@H](O)C[C@]2(C)[C@H]1C(=O)CO
- Potency: inactive

SMILES: CNC(=O)c1c(I)c(NC(=O)CCCCC(=O)Nc2c(I)c(C(=O)O)c(I)c(C(=O)NC)c2I)c(I)c(C(=O)O)c1I
- Potency: inactive

SMILES: CCN(CC)CCNC(=O)c1cc(S(C)(=O)=O)ccc1OC
- Potency: inactive

SMILES: CC(C)c1ccc2oc3nc(N)c(C(=O)O)cc3c(=O)c2c1
- Potency: inactive

SMILES: CCOc1ccccc1O
- Potency: inactive

SMILES: CCC(C(=O)O)c1ccc(N2Cc3ccccc3C2=O)cc1 (configuration not stated)
- Potency: inactive

SMILES: CC(CN(C)C)C(C)(O)Cc1ccc(Cl)cc1 (configuration not stated)
- Potency: inactive

SMILES: FC(F)(F)c1ccc(Cl)cc1Cl
- Potency: inactive

SMILES: CC[C@H]1OC(=O)[C@H](C)[C@@H](O[C@H]2C[C@@](C)(OC)[C@@H](O)[C@H](C)O2)[C@H](C)[C@@H](O[C@@H]2O[C@H](C)C[C@H](N(C)C)[C@H]2O)[C@](C)(O)C[C@@H](C)C(=O)[C@H](C)[C@@H](O)[C@]1(C)O
- Potency: inactive

SMILES: CCOCC(O)COc1ccc(NC(=O)CC[S+](C)C)cc1 (configuration not stated)
- Potency: inactive

SMILES: CCCCCC[C@@H](CCC)C(=O)O
- Potency: inactive

SMILES: NS(=O)(=O)c1cc(C(=O)O)cc(N2CCCC2)c1Oc1ccccc1
- Potency: inactive

SMILES: CC(N)C12CC3CC(CC(C3)C1)C2 (configuration not stated)
- Potency: inactive

SMILES: COCC(=O)Nc1c(I)c(C(=O)NCC(O)CO)c(I)c(C(=O)N(C)CC(O)CO)c1I (configuration not stated)
- Potency: inactive

SMILES: CN(C)CCN1C(=O)c2ccccc2N(C)c2ccccc21
- Potency: inactive

SMILES: O=C(O)c1cccc(Cl)n1
- Potency: inactive

SMILES: C=C(C)C(=O)OCCCC
- Potency: inactive

SMILES: C/C=C/C(=O)CC
- Potency: inactive

SMILES: CCCCC(=O)OCC(=O)[C@H]1[C@H](C)C[C@H]2[C@@H]3C[C@H](F)C4=CC(=O)C=C[C@]4(C)[C@@]3(F)[C@@H](O)C[C@@]21C
- Potency: inactive

SMILES: Cc1cccc2sc(N)nc12
- Potency: inactive

SMILES: C1CCN(CN2CCCCC2)CC1
- Potency: inactive

SMILES: CCOC(=O)C(Br)c1ccccc1 (configuration not stated)
- Potency: inactive

SMILES: CCCCCCCC/C=C\CCCCCCCC(=O)OC[C@@H](O)[C@H]1OC[C@H](O)[C@H]1O
- Potency: inactive

SMILES: COc1ccc(-c2cc(=O)c3c(O)cc(O[C@@H]4O[C@H](CO[C@@H]5O[C@@H](C)[C@H](O)[C@@H](O)[C@H]5O)[C@@H](O)[C@H](O)[C@H]4O)cc3o2)cc1O
- Potency: inactive

SMILES: CO[Si](C)(OC)c1ccccc1
- Potency: inactive

SMILES: Cc1c(Cl)cccc1[N+](=O)[O-]
- Potency: inactive

SMILES: Cc1cc(O)c2c(c1)C(=O)c1cccc(O)c1C2=O
- Potency: inactive
